High-throughput results from PubChem.
Giardia FBPA inh: qHTS Assay for Inhibitors of Fructose-1,6-bisphosphate Aldolase from Giardia Lamblia; A8B2U2; purified Giardia FBPA; Potency, µM (titrated, usually from 59.6 µM), inactives show at the highest dose activity, negative = inhibition, hits mostly inhibitors; hit rate 0.71% among 290,000; note: potency is the fitted concentration of half-maximal effect; nearly all actives have a fitted effect of over 55% in size
Target sequence (A8B2U2 whole entry, looked up): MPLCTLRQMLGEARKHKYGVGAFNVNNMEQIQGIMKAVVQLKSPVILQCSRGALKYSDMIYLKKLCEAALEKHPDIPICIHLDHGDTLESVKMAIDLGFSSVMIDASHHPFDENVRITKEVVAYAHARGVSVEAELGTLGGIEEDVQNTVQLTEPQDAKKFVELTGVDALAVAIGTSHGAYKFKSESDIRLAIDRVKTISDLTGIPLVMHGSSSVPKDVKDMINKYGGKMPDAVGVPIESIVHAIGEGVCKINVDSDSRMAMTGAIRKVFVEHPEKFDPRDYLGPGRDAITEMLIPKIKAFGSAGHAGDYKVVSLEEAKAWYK
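40 nM FBPA preincubated 10 min at RT with compound (up to 57.5 uM final), then substrate plus GAPDH/TPI/NAD/arsenate coupling and diaphorase/resazurin added. Fluorescence read after 20 min at RT, 525/598 nm.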
FMDV antiviral: High Throughput Screening for Foot and Mouth Disease Virus Antivirals; Potency, µM (series often up to 57.9 µM), for inactives: at the highest dose activity change, negative = inhibition, most hits filed as inhibitors; hit rate 1.2% among 410,000; FMDV antiviral cell-based qHTS; calls by dose curve; tested in HEK293T cells; note: read-out not given here; potency is the fitted concentration of half-maximal effect; nearly all actives have a fitted effect of over 45% in size
VACV Venus inh: qHTS for Stage-Specific Inhibitors of Vaccinia Orthopoxvirus: Venus Reporter Primary qHTS | Vaccinia virus Venus reporter expression, fluorescence | Potency, µM (doses to about 36.5 µM), for the others: at the top dose activity change, negative = inhibition, most hits filed as inhibitors | hit rate 0.46% among 330,000 | AID 720580, 2013; calls by dose curve; tested in A549 cells; note: potency is the fitted concentration of half-maximal effect; nearly all actives have a fitted effect of over 30% in size
VACV mCherry inh: qHTS for Stage-Specific Inhibitors of Vaccinia Orthopoxvirus: mCherry Reporter Primary qHTS. hit rate 0.63% among 310,000. Vaccinia virus mCherry reporter infection, fluorescence. Potency, µM (titrated, usually from 36.5 µM), for inactives: top-dose activity change, negative = inhibition, hits mostly inhibitors; calls by dose curve; tested in A549 cells; note: potency is the fitted concentration of half-maximal effect; nearly all actives have a fitted effect of over 35% in size
HCV inhibitor: qHTS Assay for Inhibitors of Hepatitis C Virus (HCV) | Huh7.5.1 HCVcc-Cre infection, luciferase reporter, 44 h | Potency, µM (top dose mostly 41.8 µM), for the others: at the highest dose activity change, negative = inhibition, hits mostly inhibitors | hit rate 3.4% among 340,000 | AID 651820, 2012; note: potency is the fitted concentration of half-maximal effect
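A cell-based infection assay in which seeded cells (1,000 per well) receive test compound after 4 h, are inoculated with HCVcc-Cre at approximately 0.5 moi, and are incubated 44 h before luminescence detection.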
HCMV inh: qHTS Assay for inhibitors of the human cytomegalovirus (HCMV); hit rate 4.5% among 410,000; HFF cells, HCMV-luciferase reporter, 72 h; stronger effect = lower value; activity change, negative = inhibition, % at 57.5 µM; in the data active = activity change below about -60%; inconclusive = no clear call, values can overlap the other calls; inactive = above about -39%
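Two-dose cell screen: HFF monolayers treated with compounds and infected with luciferase-expressing HCMV at 1 PFU/cell, 72 h at 37C, then lysed for luciferase measurement.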
* = called active by the depositor; i = inactive; ? = inconclusive; . = no result shown; ! = not confirmed by another sample; [ ] = dose if it differs, or a comment. Most compounds without a hit are left out; they make up all but 7.5% or so of the library. Unless noted, calls come from the whole dose curve; as a rule, active = well fitted curve in the direction sought with a large enough effect; inconclusive = small, poorly fitted or top-dose-only effect, or another doubt; inactive = no such curve, though single readings can be large; an effect the other way counts as inactive or inconclusive. % is set by controls: 0 for no effect and ±100 for the full control effect.

SMILES	Giardia FBPA inh	FMDV antiviral	VACV Venus inh	VACV mCherry inh	HCV inhibitor	HCMV inh
O=C(COC(=O)CCC(=O)c1ccc(F)cc1)Nc1cccc(S(=O)(=O)N2CCOCC2)c1	-8%	-7%	-15%	i	13%	-37
O=C(NNC(=S)Nc1ccc(Cl)cc1Cl)c1cccnc1	.	72%	.	.	6%	-64*
COc1ccc(C(=O)NC(CCSC)C(=O)NCc2nnc3ccccn23)cc1 (stereo not given)	.	-1%	-8%	-15%	3%	-19
CCOCCCNCc1cc(Br)ccc1OCc1ccccc1	0%	-2%	-1%	-10%	?	-34
COc1ccc(/C=C2/SC(=S)N(CCCC(=O)Nc3cccc(O)c3)C2=O)cc1	1%	4%	10%	?	?	-97*
O=C(/C=C/c1ccc(Cl)cc1)Nc1ccc(CN2CCOCC2)cc1	1%	?	-21%	i	?	-89*
Cc1ccc(/C=C2\SC(=S)N(C3CCS(=O)(=O)C3)C2=O)o1 (stereo not given)	?	?	.	.	?	-37
CC(=O)OCCNc1cc(SCc2ccco2)c2nonc2c1[N+](=O)[O-]	?	32µM*	?	?	?	.
CN(C)c1ccc(CNC(=O)C2CCCN(S(=O)(=O)c3ccc4c(c3)oc(=O)n4C)C2)cc1 (stereo not given)	.	0%	0%	3%	.	-105*
CCOc1cc(CNC2CCCC2)cc(Cl)c1OCc1ccc(F)cc1	-6%	.	?	?	4µM*	-16
CC(C)(Oc1ccc(Cl)cc1)C(=O)Nc1ccc2oc(=O)ccc2c1	-2%	-22%	-8%	-4%	.	-66*
CC(C)Cn1cc(NC(=O)NCc2ccccc2Cl)c2ccccc2c1=O	.	-19%	1%	4%	.	-9
CN=C1NN=C(c2cc(C)n(-c3c(C)n(C)n(-c4ccccc4)c3=O)c2C)CS1	0%	-10%	-8%	i	9%	2
O=c1c(=O)n(-c2ccc(F)c(F)c2)ccn1Cc1ccc(F)cc1Cl	.	0%	-5%	-3%	.	-31
COc1cc(/C=C2\SC(=O)N(Cc3ccc(F)cc3)C2=O)cc([N+](=O)[O-])c1O	-6%	-10%	1%	-3%	-6%	-76*
C/C(=N\Nc1cc(C(F)(F)F)ccc1Cl)c1ccncc1	10%	-22%	-9%	-18%	13µM*	-16
CNC(=O)[C@@H]1C[C@@H](NCc2cccc(Oc3ccccc3)c2)CN1C(C)C	.	-13%	-10%	-14%	.	.
Cc1nc2ccccc2c(=O)n1NC(=O)c1c(F)cccc1F	0%	-18%	.	.	2%	-69*
CC[C@]12c3[nH]c4ccc(OC)cc4c3CCN1C(=O)C(CC(=O)NCCc1ccccn1)C[C@@H]2C(=O)N1CCN(C(=O)C2CC2)CC1 (stereo not given in full)	.	-12%	1%	i	-14%	30
Cc1c(C(=O)NCc2ccccc2C(F)(F)F)sc(=O)n1Cc1ccc2ccccc2c1	.	-5%	-2%	i	.	-71*
Cc1nn(Cc2ccc(C(=O)Nc3ccccc3F)cc2)c(C)c1Cl	-11%	4%	.	.	-11%	-62*
Cc1cc(C)cc(-n2nc(C)cc2N)c1	0%	21%	.	.	10µM*	33
CCCS(=O)(=O)NCc1c(C)ncc2c1CCN(C(=O)/C=C/c1ccc(F)cc1F)C2	.	3%	-8%	-6%	.	.
Cc1ccccc1OCCNc1cc(N2CCCCC2)ccc1[N+](=O)[O-]	-2%	-8%	?	?	14µM*	-28
CCNc1ccc2noc3c2c1C(=O)c1ccccc1-3	-22%	-21%	124%	-16%	?	-37
SMILES	Giardia FBPA inh	FMDV antiviral	VACV Venus inh	VACV mCherry inh	HCV inhibitor	HCMV inh
Cc1cccc(N2C(=O)N3[C@H](c4ccc(Br)cc4)[C@@H]4C(=O)N(C(C)(C)C)C(=O)[C@@H]4[C@]3(C)C2=O)c1	-11%	-17%	-10%	i	11%	10
C=CC(C1=CC(=O)C(OC)=CC1=O)c1ccccc1 (stereo not given)	20µM*	25%	-14%	i	.	.
Cc1ccccc1NC(=O)Cn1c(=O)n(Cc2ccc3c(c2)OCO3)c(=O)c2oc3ccccc3c21	.	20%	?	-6%	.	-16
O=C(CCc1nc2ccccc2c(=O)[nH]1)N1CCN(S(=O)(=O)c2ccccc2Br)CC1	.	-23%	10µM*	?	?	-14
CCCn1c(=NC(=O)CS(=O)(=O)c2ccccc2)sc2cc(S(C)(=O)=O)ccc21	.	-12%	-12%	-15%	9%	?
CCCCOc1ccc(C(=O)N/C(=C\c2ccc(Br)cc2)C(=O)NC2CCCCC2)cc1	.	5%	-12%	-23%	.	-4
C/C=C/c1ccc(OCC(O)CN(C)Cc2ccc(SC)cc2)c(OC)c1 (stereo not given)	?	-11%	.	.	-21%	-102*
COC1=Nc2ccccc2N2CCN=C12	.	-3%	6%	7%	.	23
Cc1cccc(Nc2nc(N)c([N+](=O)[O-])c(NCc3ccco3)n2)c1	-8%	?	?	?	?	16
COCCNC(=O)CSc1nc2cc3c(cc2c(=O)n1CCCC(=O)NCCc1ccc(OC)c(OC)c1)OCO3	4%	0%	-10%	-12%	12%	42
Cc1ccc(COCCN2CCN(S(=O)(=O)c3ccccc3)CCC2=O)cc1	15%	-23%	-12%	-29%	2%	-30
CCOc1ccccc1C(=O)Nc1ccc2nc3n(c(=O)c2c1)CCCCC3	.	3%	.	.	?	?
CCC(C(=O)N1CCN(C(=O)c2ccco2)CC1)c1ccccc1 (stereo not given)	13%	0%	.	.	-6%	32
Cc1cnc(SCC2CCCO2)nc1C1CCCN(Cc2nc(-c3ccccc3)cs2)C1 (stereo not given)	.	-16%	-8%	-12%	.	.
O=C(Nc1csc([N+](=O)[O-])c1)Nc1c(Cl)cccc1Cl	-9%	-16%	.	.	-10%	-76*
Cc1ccc(-c2nc3nc(C)cc(Nc4ccccc4O)n3n2)cc1	.	23%	3%	-22%	.	?
O=C(Nc1cccc(S(=O)(=O)N2CCCCCC2)c1)c1ccc(Cl)nc1	.	?	-13%	i	?	?
Cc1onc(-c2ccccc2Cl)c1C(=O)Nc1nnc(C2CCCCC2)s1	.	.	-16%	-15%	.	.
CCOc1cccc2cc(-c3csc(NC(=O)CCC(=O)NCCN4CCCCC4C)n3)c(=O)oc12 (stereo not given)	-4%	81%	?	11µM*	?	36
COc1ccccc1-c1cc2nc(C)cc(C)n2n1	-13%	37%	-9%[7.34 µM]	i[7.34 µM]	11%	58
COC(=O)CNC(c1ccccc1Cl)c1cc(Br)ccc1NS(=O)(=O)c1ccc(C)cc1 (stereo not given)	-1%	-3%	-19%	-9%	?	-70*
CC1(C)C(=O)Nc2ccccc2N1C(=O)COC(=O)Cc1ccc(Cl)c(Cl)c1	.	-6%	.	.	10%	-13
